G9a inh = qHTS Assay for Inhibitors of Histone Lysine Methyltransferase G9a; AID 504332, 2011; Potency, µM (top dose mostly 102 µM), inactives show top-dose activity, negative = inhibition, actives largely listed as inhibitors; G9a H3K9 monomethylation, AlphaScreen, 2 h; hit rate 8.8% among 350,000; also: % is scaled to controls: 0 for no effect and ±100 for the full control effect; nearly all actives have a fitted effect of over 75% in size
Target sequence (Q96KQ7 913-1193 limits assumed): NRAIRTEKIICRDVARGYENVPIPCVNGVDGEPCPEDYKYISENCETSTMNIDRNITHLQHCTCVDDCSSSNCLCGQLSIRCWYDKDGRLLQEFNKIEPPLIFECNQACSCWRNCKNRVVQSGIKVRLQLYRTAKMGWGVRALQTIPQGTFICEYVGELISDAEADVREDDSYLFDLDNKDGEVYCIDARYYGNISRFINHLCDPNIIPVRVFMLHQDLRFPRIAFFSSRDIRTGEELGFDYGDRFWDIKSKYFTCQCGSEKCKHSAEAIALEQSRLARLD
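AlphaScreen read-out: biotin-H3K9 peptide (500 nM) methylation by 20 nM enzyme with 20 uM SAM, 2 h at room temperature after 15 min compound preincubation; anti-monomethyl H3K9 antibody plus donor/acceptor beads, 10 min dark.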
Sfp inh = qHTS Assay for Inhibitors of Bacillus subtilis Sfp phosphopantetheinyl transferase (PPTase); Biochemical Sfp PPTase activity, qHTS; Potency, µM, without a hit: largest response in the series, negative = inhibition, usual class: inhibitors; hit rate 3.5% among 310,000; AID 1490, 2009;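 also: the enzyme is Sfp with the accession as filed and its product quenches rhodamine fluorescence; 0% = enzyme reaction without inhibitor and -100% = no enzyme wells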
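Fluorescence-quenching assay: 15 nM Sfp-PPTase preincubated 15 min at room temperature with compound, then 5 uM rhodamine-CoA and 12.5 uM BHQ-2-labelled YbbR peptide added. Fluorescence (ex 525/em 598 nm) read at start and after 30 min; difference gives rate.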
PLK1 PBD block = qHTS for Inhibitors of PLK1-PDB (polo-like kinase 1 - polo-box domain): Primary Screen; Serine/threonine-protein kinase PLK1 (Homo sapiens), P53350; Plk1 PBD binding of FITC phosphopeptide, fluorescence polarization; Potency, µM, for inactives: max response, negative = inhibition, actives largely listed as inhibitors; hit rate 2.8% among 360,000; also: series mostly up to about 57 µM; % is scaled to controls: 0 for no effect and ±100 for the full control effect; nearly all actives have a fitted effect of over 65% in size
BAZ2B inh = qHTS Assay for Inhibitors of BAZ2B; hit rate 4.4% among 360,000; Potency, µM (doses to about 114 µM), inactives show at the highest dose activity change, negative = inhibition, hits mostly inhibitors; AlphaScreen BAZ2B-H3K14Ac peptide displacement; also: % is scaled to controls: 0 for no effect and ±100 for the full control effect; nearly all actives have a fitted effect of over 60% in size
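BAZ2B 50 nM plus b-H3(5-23)K14Ac 50 nM, PBS pH 7.4/0.01% Tween-20, 30 min RT; compound added (max 110 uM), 30 min RT; streptavidin donor/Ni-chelate acceptor beads 10 ug/mL final, 20 min dark; AlphaScreen read.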
HP1b binding inh = HTS for Inhibitors of HP1-beta Chromodomain Interactions with Methylated Histone Tails; AlphaScreen HP1-beta / biotin-H3K9me3 peptide binding; hit rate 0.56% among 390,000; Potency, µM (highest dose often 114 µM), for the others: top-dose activity change, negative = inhibition, usual class: inhibitors; Chromobox protein homolog 1 (Homo sapiens), P83916; AID 540317, 2011; also: nearly all actives have a fitted effect of over 70% in size
Target sequence (P83916 whole entry, looked up): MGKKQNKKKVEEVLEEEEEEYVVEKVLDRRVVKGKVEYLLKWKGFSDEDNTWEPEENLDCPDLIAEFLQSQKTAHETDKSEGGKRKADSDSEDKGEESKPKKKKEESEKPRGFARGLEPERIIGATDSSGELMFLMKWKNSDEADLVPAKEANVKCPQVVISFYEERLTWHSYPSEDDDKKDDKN
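Compound inhibition of the preformed complex between 50 nM HP1-beta and 50 nM biotinylated H3K9me3 peptide was read by AlphaScreen. Buffer was PBS pH 7.4 with 0.01% Tween-20. Incubations ran 30 min at room temperature, with 10 ug/mL donor/acceptor beads.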
JMJD2A Tudor inh = qHTS Assay for Inhibitors of JMJD2A-Tudor Domain | Lysine-specific demethylase 4A (Homo sapiens), O75164 | AlphaScreen JMJD2A-Tudor / H3K4me3 peptide binding | Potency, µM (series often up to 114 µM), without a hit: top-dose activity change, negative = inhibition, most hits filed as inhibitors | hit rate 4.4% among 390,000; also: % is scaled to controls: 0 for no effect and ±100 for the full control effect; nearly all actives have a fitted effect of over 50% in size
The depositor's hits bear a star; ? = inconclusive; · = no result given; [ ] = dose if it differs, or a comment. Rows were chosen to be rich in hits. Some 12% of all compounds tested hit in one or more screens of this group. Calls follow the shape of the dose curve; as a rule, active = well fitted curve in the direction sought with a large enough effect; inconclusive = small, poorly fitted or top-dose-only effect, or another doubt; inactive = no such curve, though single readings can be large; an effect the other way counts as inactive or inconclusive. Potency is read from the fitted curve at half-maximal effect.

SMILES	G9a inh	Sfp inh	PLK1 PBD block	BAZ2B inh	HP1b binding inh	JMJD2A Tudor inh
CCc1ccc(N=c2c([N+](=O)[O-])nn(-c3ccccc3)n2O)cc1	?	?	-1%	32µM*	?	45µM*
Cc1ccc(NC(=O)CSc2nnc([C@H](C)NC(=O)OC(C)(C)C)o2)c(C)c1	-1%[12.7 µM]	2%	-11%	-18%	28%	-3%
Cc1c(NC(=O)c2cccnc2C(=O)O)cccc1C(=O)O	8.9µM*	?	1%	35µM*	?	2.5µM*
CN(C)S(=O)(=O)c1ccc(C(=O)NCCN2C(=O)S/C(=C\c3cccnc3)C2=O)cc1	-23%[59 µM]	40µM*	-16%	-23%	48%	4%
COC(=O)/C=C1/SC(=NC(=O)c2ccc(OC)cc2)NC1=O	4%[0.0925 µM]	-18%	-6%	?	31%	-7%
COc1cc(NC(=O)CSC2=Nc3ccccc3N=C(c3ccc(F)cc3)C2)cc(OC)c1	-2%[59 µM]	·	·	1%	11%[57 µM]	-12%
CN(C1CCCCC1)S(=O)(=O)c1ccc2c(c1)c(=O)c(C(=O)N1CCN(c3ccc(F)cc3)CC1)cn2C	-30%[59 µM]	·	·	·	18%	-16%
Cc1ccc(C)c(N2CCN(C(=O)CN3CCSc4ccc(S(=O)(=O)N(C)C)cc43)CC2)c1	-21%[59 µM]	·	·	-20%	13%[57 µM]	-12%
CCOC(=O)N1CCN(S(=O)(=O)c2ccc(C(=O)NNc3nc4ccc(Cl)cc4s3)cc2)CC1	79µM*	5%	-20%	-6%	23%	-25%
Cc1cc(C)n(CC(=O)NNC(=O)c2ccc(NC(=O)CC#N)cc2)n1	?	·	-5%	1%	36%	5%
Fc1ccc(C2Nc3cccc4cccc(c34)N2)cc1	-37%[2.33 µM]	?	?	?	?	?
COc1ccccc1-c1noc(CCC(=O)Nc2cccc(C)c2)n1	35µM*	?	-12%	-5%	34%	-9%
CN(Cc1cc(Cl)cc(Cl)c1)[C@H]1C[C@H]2c3[nH]c4ccccc4c3CCN2C(=O)[C@H]1CO	·	·	-1%	·	·	·
CC(=O)Nc1ccc(S(=O)(=O)NNC(=O)c2cccc([N+](=O)[O-])c2)cc1	?	-11%	-13%	-5%	16%	-13%
COc1ccc(OC)c(CN2CCCC(CO)C2)c1 (configuration not stated)	9%[59 µM]	0%	-6%	3%	18%	1%
COC(=O)C1CCN(c2csc3ccc(Cl)cc3c2=O)CC1	-35%[59 µM]	·	·	-22%	33%[57 µM]	-13%
COc1ccc(S(=O)(=O)NC2CCCCC2)cc1-n1cnnn1	-3%	8%	27µM*	-25%	-5%	79µM*
CN(C)c1ccc(N=Nc2ccc(C(=O)O)cc2)cc1	10µM*	79µM*	?	35µM*	-25%[57 µM]	25µM*
COc1cc(/C=C2\SC(=S)N(Nc3ccccc3)C2=O)ccc1O	?	?	20%	40µM*	50µM*	45µM*
Cc1ccccc1N/N=C/c1c(C)nc2ccccn12	35µM*	-7%	-1%	?	10%	?
O=C(/C=C/c1ccc([N+](=O)[O-])cc1)N1CCN(S(=O)(=O)c2ccccc2)CC1	-5%[2.33 µM]	·	-10%	-9%	3%	-18%
O=C(Nc1cccc(Cl)c1)C1COc2ccccc2O1 (configuration not stated)	43%	14%	6%	17%	48%	34%
CCc1ccc(NC(=O)C2CCN(S(=O)(=O)c3c(C)noc3/C=C/c3cccs3)CC2)cc1	7%[59 µM]	·	·	·	27%	-5%
Cn1cc(CN2CCN(c3ncccn3)CC2)c(-c2cccc(Cl)c2)n1	-36%	14%	0%	-5%	16%	-4%
C=CCn1c(=O)c(CCC(=O)Nc2ccc(N3CCOCC3)cc2)nc2cc(C(F)(F)F)ccc21	·	4%	21µM*	-8%	-21%	35µM*
COc1ccc2oc(C(=O)NC(C)c3ccccn3)c(C)c2c1 (configuration not stated)	·	·	-1%	·	20%	-6%

From PubChem BioAssay
